Screens: PubChem BioAssay, National Center for Advancing Translational Sciences (NCATS)
A selection: hits, their analogues and other compounds. The true share with any hit is near 9.4%.
NPC1 promoter act: NPC1 promoter activation. Huh7 NPC1 promoter luciferase reporter, 24 h. 320,000 tested, 2.4% active. AID 485313. Potency, µM (top dose mostly 9.22 µM), actives largely listed as activators; further: nearly all actives have a fitted effect of over 60% in size
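NPC1 promoter–luciferase Huh7 cells; 24 h compound; luminescence.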
Rab9 prom act: activates the Rab9 promoter. Huh7 Rab9 promoter-luciferase reporter, luminescence, 24 h. 320,000 tested, 2.8% active. Potency, µM (doses to about 9.22 µM), hits mostly activators; further: nearly all actives have a fitted effect of over 60% in size
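Rab9 promoter-driven luciferase in stably transfected Huh7 cells; 1500 cells/well rested 2 h, exposed to compound in DMSO for 24 h at 37 °C, 5% CO2. Luminescence read 10 min after adding luciferase reagent at ambient temperature.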
SMN2 splice enh: enhancers of SMN2 splice variant expression; HEK293 SMN2-luciferase splicing reporter, luminescence, 30-36 h; Potency, µM (highest dose often 46.1 µM), usual class: activators; 210,000 tested, 2.8% active; AID 1458; further: nearly all actives have a fitted effect of over 55% in size
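qHTS luciferase splicing reporter: luminescence rises when SMN2 exon 7 is included in transfected HEK293 cells. Compound exposure lasted 30-36 h at 37C, with 4.5 mM final sodium butyrate as control, followed by a ONE-Glo read.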
FLuc modulator: counter-screen for miR-21 project: firefly luciferase inhibitors or activators. P08659. purified FLuc, Km substrates, luminescence inhibition. Potency, µM (series often up to 57.5 µM), hits mostly inhibitors. 360,000 tested, 6.9% active. AID 588342; further: nearly all actives have a fitted effect of over 55% in size
Target sequence (P08659 whole entry, looked up): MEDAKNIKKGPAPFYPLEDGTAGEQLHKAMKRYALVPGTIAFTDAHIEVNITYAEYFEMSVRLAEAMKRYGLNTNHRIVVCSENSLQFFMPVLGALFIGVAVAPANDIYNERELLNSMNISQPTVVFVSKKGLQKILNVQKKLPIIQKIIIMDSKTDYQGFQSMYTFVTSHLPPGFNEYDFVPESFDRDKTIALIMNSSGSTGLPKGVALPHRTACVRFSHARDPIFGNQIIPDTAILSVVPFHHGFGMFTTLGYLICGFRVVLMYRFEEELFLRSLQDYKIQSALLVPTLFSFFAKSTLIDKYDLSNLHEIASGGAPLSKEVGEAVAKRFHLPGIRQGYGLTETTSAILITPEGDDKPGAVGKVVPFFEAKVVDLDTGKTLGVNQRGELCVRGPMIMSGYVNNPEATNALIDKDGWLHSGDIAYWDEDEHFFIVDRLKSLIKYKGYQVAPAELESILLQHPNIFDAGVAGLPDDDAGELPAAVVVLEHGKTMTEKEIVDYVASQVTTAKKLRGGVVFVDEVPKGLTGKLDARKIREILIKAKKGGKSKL
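Purified P. pyralis luciferase, 10 nM final, with Km-level 10 uM D-luciferin and 10 uM ATP in 50 mM Tris acetate pH 7.5, 10 mM Mg acetate, 0.01% Tween-20, 0.05% BSA; 6-point qHTS titration about 60 µM downward; luminescence read.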
ELG1 genotox: induces genotoxicity in HEK293T cells with luciferase-tagged ELG1; Potency, µM (highest dose often 46 µM), hits mostly activators; HEK293T ELG1-luciferase reporter, luminescence, 16 h; 330,000 tested, 1.3% active; AID 504466; further: nearly all actives have a fitted effect of over 60% in size
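Genotoxic stress is detected as increased luminescence from luciferase-tagged ELG1 in HEK293T cells, measured with ONE-Glo after a 16 hr treatment at 37 °C.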
ELG1 repair inh: inhibitors of ELG1-dependent DNA repair in HEK293T cells; HEK293T ELG1-luciferase reporter, luminescence, 16 h; DNA damage induced by 5-fluorouridine; Potency, µM (top dose mostly 46.1 µM), hits mostly inhibitors; 330,000 tested, 2.3% active; AID 504467; further: nearly all actives have a fitted effect of over 55% in size
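5-Fluorouridine DNA damage + compound/DMSO, 2,000 cells/well, 16 h, 37 °C/5% CO2. ONE-Glo, 30 min RT, luminescence. Readout = decrease in reporter signal.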
Numbers stand for hits; i = inactive; ? = inconclusive; nt = no result shown; ! = a repeat was not active; [ ] = dose if it differs, or a comment. The call rests on the fitted dose curve; in most records, active means well fitted curve in the direction sought with a large enough effect; inconclusive means small, poorly fitted or top-dose-only effect, or another doubt; inactive means no such curve, though single readings can be large; an effect the other way counts as inactive or inconclusive.

SMILES	NPC1 promoter act	Rab9 prom act	SMN2 splice enh	FLuc modulator	ELG1 genotox	ELG1 repair inh
COc1cccc(NC(=O)N2CCCCCC2)c1	?	?	nt	?	?	i
COc1cc(C=O)c([N+](=O)[O-])cc1OC	nt	nt	i	nt	nt	nt
Cc1ccc(-c2nnc(Nc3ccc(O)cc3)c3ccccc23)cc1S(=O)(=O)NCC1CCCO1 (centres undefined)	nt	nt	i	?	nt	nt
CC(=O)N1CCc2cc(Br)cc(S(=O)(=O)NCCc3cccc(C)c3)c21	nt	nt	nt	i	nt	nt
COc1ccc([C@@H](Nc2ccccn2)c2cc(C(C)(C)C)cc(C(C)(C)C)c2O)cc1	nt	nt	i[9.22 µM]	nt	nt	nt
CCCNC(=O)OCCC12CC3CC(CC(C3)C1)C2	i	i	i	12µM	?	?
Cn1c(Oc2ccc(Cl)cc2)c(C=O)c2ccccc21	i	i	nt	i	i	12µM
CC(C)Cc1cc(C(=O)Nc2ccc(Br)cc2)no1	?	?	nt	2.7µM	?	?
CCOc1cc(NC(=S)NCC2CCCO2)c(OCC)cc1NC(=O)c1ccc(OC)cc1 (centres undefined)	i	i	i	i	i	13µM
CC(C)OC(=O)CSc1nc2ccccc2s1	i	i	i	24µM	?	?
O=C(Nc1ccc2nc(-c3ccco3)[nH]c2c1)c1cccs1	?	3.2µM	11µM	2.7µM	i	?
COc1cccc(-c2cc(C(=O)NCCCn3ccnc3)c3ccccc3n2)c1	i	i	i	?	i	i
O=C(Nc1cc2c(cc1C(=O)O)OCCCO2)c1ccc(C(F)(F)F)cc1	4µM	2.8µM	nt	13µM	18µM	?
COCCn1c(C)cc(C(=O)COC(=O)c2ccc(Br)o2)c1C	3.2µM	?	i	1.9µM	4.1µM	?
CCOC(=O)c1[nH]c2ccccc2c1NC(=O)c1ccc(Br)o1	i	i	i	i	i	23.1µM
CCOC(=O)N1CCN(C(=O)c2oc3ccc(S(=O)(=O)N4CC(C)CC(C)C4)cc3c2C)CC1 (centres undefined)	i	i	i	i	i	?
Cc1cc(C)c2nc3nc(C)c(C)cc3c(N)c2c1	i	i	i	17µM	i	i
Cc1cc(C)nc(Nc2nc3ccccc3s2)n1	?	?	3.2µM	?	?	?
CCCCc1nc(NCCNC(=O)c2ccco2)c(C#N)c2c1CSC(C)(C)C2	i	i	i	i	i	15µM
COC(=O)c1ccc(NC(=O)CN2CCCN(Cc3ccc(Cl)cc3)S2(=O)=O)cc1	nt	nt	nt	i	nt	nt
COc1ccc2nc(NC(=O)CSc3nnnn3C)sc2c1	2.8µM	3.2µM	nt	?	i	?
CCOc1ccc2nc(NC(=O)c3ccc(OC)c(S(=O)(=O)N4CCOCC4)c3)sc2c1	i	i	i	i	i	13µM
Cc1csc(Nc2ccccc2)n1	i	?	i	?	?	?
CCCCc1c(C)nn(-c2nnc3c4ccccc4n(C)c3n2)c1C	i	i	i	6.7µM	i	?
CCCCc1nc2cc(C(=O)N(C)C3CCOCC3)ccc2o1	?	2.5µM	nt	13µM	9.2µM	?
SMILES	NPC1 promoter act	Rab9 prom act	SMN2 splice enh	FLuc modulator	ELG1 genotox	ELG1 repair inh
Cc1ccccc1C(=O)Nc1ccc(N2CCCC2)cc1	?	?	nt	9.53µM	i	?
Cc1cccc(N2CCN(C(=O)Cn3c(=O)c4cccn4c4ccc(F)cc43)CC2C)c1 (centres undefined)	nt	nt	nt	i	nt	nt
CO/N=C(/C(=O)N[C@@H]1C(=O)N2C(C(=O)O)=C(COC(N)=O)CS[C@H]12)c1ccco1	nt	nt	i	nt	nt	nt
CCc1cccc(-n2c(=O)c3cccnc3n2CC(=O)Nc2ccc(F)c(C)c2)c1	nt	nt	nt	i	nt	nt
CN(C)S(=O)(=O)c1ccc(C(=O)NCCOc2ccccc2)cc1	3.98µM	2.82µM	11.2µM	13.5µM	?	?
Cn1c(-c2ccc3c(c2)OCO3)cnc1NCc1ccccc1	i	i	i	?	i	i
CCn1nc(C)c(Br)c1-c1nc(-c2ccc(C)cc2)no1	i	i	nt	15µM	i	i
Clc1ccc(CCNc2ncnc3nc[nH]c23)cc1	i	i	i	i	i	?
O=C(/C=C\c1ccccc1OC(=O)c1ccccc1F)c1cc2ccccc2o1	?	?	i	2.1µM	16µM	?
COc1ccc(OC)c(NC(=O)CN(c2ccc(C(C)C)cc2)S(=O)(=O)c2c(C)noc2C)c1	i	i	i	i	i	8.2µM
CC(NC(=O)c1ccc2ccccc2n1)c1ccc(Br)cc1 (centres undefined)	i	i	nt	i	i	i
COc1ccc(Cn2c(SCc3ccc(C(=O)NC(C)C)cc3)nc3cccnc32)cc1	nt	nt	nt	i	nt	nt
COc1cc(/C=C/C(=O)c2ccc(NS(=O)(=O)c3ccc(C)cc3)cc2)cc(OC)c1O	i	i	i	i	i	10µM
Cc1ccc(NC(=S)Nc2ccc3cn[nH]c3c2)cc1	i	i	i	?	i	i
CCc1ccc2oc(-c3ccc(C)c(NC(=O)c4ccc(C#N)cc4F)c3)nc2c1	nt	nt	i	17µM	nt	nt
Cc1cc(/C=C2/C(=O)NN(c3ccccc3)C2=O)c(C)n1-c1cccc(O)c1	1.6µM	3.5µM	i	0.13µM	?	?
COc1ccc(N2CCN(CC(O)COc3ccc(C(C)C)c(C)c3)CC2)cc1 (centres undefined)	nt	nt	i	i	nt	nt
CCc1sc(Nc2cccc(Cl)c2C)nc1-c1cc2cccc(OC)c2oc1=O	nt	nt	nt	i	nt	nt
COc1ccccc1NC(=O)N(Cc1ccco1)Cc1cc2cccc(C)c2[nH]c1=O	i	i	i	?	i	?
Cc1c(C(=O)NCc2cccnc2)oc2ccc(S(=O)(=O)N3CCCCCC3)cc12	i	i	i	i	i	18.4µM
CCc1ccccc1NC(=O)c1cnn(-c2ccccc2)c1C	i	i	nt	?	i	i
CC(C)(C)NC[C@H](O)COc1cccc2c1C[C@@H](O)[C@@H](O)C2	nt	nt	i	nt	nt	nt
CCCCC(=O)N1CCN(c2nc3ccc(Cl)cc3s2)CC1	?	i	nt	11µM	?	?
O=[N+]([O-])c1ccc(CSc2ncnc3c2ncn3[C@@H]2O[C@H](CO)[C@H](O)[C@H]2O)cc1	nt	nt	i	nt	nt	nt
COc1ccccc1-c1nc2ccccc2nc1-c1ccccc1OC	i	i	i	i	i	i
CC(C)(C)NC(=S)N1CCC(C(=O)c2ccc(F)cc2)CC1	i	i	nt	i	i	i
